Inconclusive results are not listed. The source made the active and inactive calls. Calls follow the shape of the dose curve; as a rule, active = well fitted curve in the direction sought with a large enough effect; inconclusive = small, poorly fitted or top-dose-only effect, or another doubt; inactive = no such curve, though single readings can be large; an effect the other way counts as inactive or inconclusive.
Experiments:
[1] = qHTS Screen of the MIPE 4.0 Collection Against Ewings Sarcoma (RDES) (AID 1259252); also: nearly all actives have a fitted effect of over 35% in size; also: potency is read from the fitted curve at half-maximal effect
How it was run: (§1)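 Log-phase cells in RPMI with 5% FBS attached for 4 h, then received compounds as a titration for 48 h at 37C, 5% CO2. Viability was read by CellTiter-Glo luminescence and normalized to DMSO and no-cell wells.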

[2] = qHTS Screen of the MIPE 4.0 Collection Against Ewings Sarcoma (TC71) (AID 1259253); also: nearly all actives have a fitted effect of over 40% in size; also: potency is read from the fitted curve at half-maximal effect
How it was run: as §1

[3] = qHTS Screen of the MIPE 4.0 Collection Against Ewings Sarcoma (EW8) (AID 1259255); also: nearly all actives have a fitted effect of over 35% in size; also: potency is read from the fitted curve at half-maximal effect
How it was run: as §1

[4] = qHTS Screen of the MIPE 4.0 Collection Against Ewings Sarcoma (TC32) (AID 1259256); also: nearly all actives have a fitted effect of over 45% in size; also: potency is read from the fitted curve at half-maximal effect
How it was run: as §1

[5] = Identifying Small Molecule Inhibitors of Pancreatic Cancer Stem Cells (SN12C, Adherent) (AID 1259358);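 also: cell survival measured after 48 h of compound exposure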
Source text: Progenitor-like cancer cells, often referred to as cancer stem cells (CSC), are believed to be the drivers of therapeutic resistance and rapid recurrence. CSCs are postulated to reside in specific niches characterized by low oxygen tension, limited nutrient supply, and high redox load. Selectively targeting CSC, alone or in combination with cytotoxic agents, as a means to produce durable remissions is an appealing concept. Modeling these cells in in vitro setting is an important step in finding new therapies and/or targets. Multiple reports highlight that forcing cells in culture into 3-dimensionaly architectures (spheroids) re-establishes key progenitor-like transcriptional signatures. Pancreatic cancer is among the diseases with the most dismal outlook which is driven, largely, by recurance following front-line therapies. […] In hopes of deriving new insight into the targeting of these pancreatic CSCs we examined three established pancreatic cancer cell lines in cytotoxicity assays versus a collection of approved and investigational drugs. Importantly, we screened these lines as traditional monolayer (2D) and spheroid (3D) formats to gain an appreciation of agents with differential activity.
Multicellular tumor spheroids from Panc1, MiaPaCa-2, and the primary low-passage tissue culture line SB.06 were seeded in stem cell media (SCM) in nonadherent 6-well plates coated with hydrogel (Corning Life Sciences, Chelmsford, Mass) and pancreatic spheres generated for 14 days before screening. Cells were seeded into 1536-well solid-bottom white tissue culture treated Greiner Bio One Plates (789173-F) using a MultiDrop Combi (Thermofisher Scientific) dispenser and a small sterile cassette. One column was media alone to be used as a :"no cells" control. The plates were then covered with sterilized stainless steel gasketed lids from Kalypsys. After allowing cells to attach for 4 hours, 23 nL of test compound or control (negative control DMSO and positive control 9.2 uM Bortezomib-final) were added from a 1536-well polypropylene compound source plate to each well using a 1536 head pin tool from Kalypsys. Cells were then incubated for 48 hours at 37C, 95% relative humidity and 5% CO2. After 48 hours, plates were removed from the incubator and 3 uL of CellTiter-Glo (Promega) was added using an Aurora Flying Reagent Dispenser Bioraptor. Plates were incubated at room temperature for 10 minutes prior to reading the luminescence on the Viewlux (PerkinElmer). The relative luciferase units are used to calculate the percent activity using the activity of DMSO in the cells and no cells columns for normalization of no inhibition and full inhibition respectively.

[6] = Identifying Small Molecule Inhibitors of Pancreatic Cancer Stem Cells (SN12C, Spheroid) (AID 1259360); conditions: Potency: SN12C spheroid viability
How it was run: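 Spheroids grown 14 days in stem cell media on hydrogel-coated nonadherent plates; 2D lines seeded directly. Compounds added after 4 h attachment, 48 h at 37C, 5% CO2; CellTiter-Glo luminescence normalized to DMSO (no inhibition) and no-cell wells (full inhibition).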

[7] = qHTS assay to identify small molecule inhibitors of chordoma cells - UCH-1 (AID 1259355); also: nearly all actives have a fitted effect of over 55% in size
How it was run: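 Screening used approved and investigational drugs in 15-point titration against 800 seeded cells per well. A fixed combination of auranofin with camptothecin, doxorubicin, rubitecan and topotecan followed compound addition, and growth was scored by CellTiter-Glo after 48hr.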

[8] = qHTS assay to identify small molecule inhibitors of chordoma cells - UCH-2 (AID 1259356); also: potency is read from the fitted curve at half-maximal effect

Measured: Potency

CCN(CC)CCn1c(=O)c(Cc2ccc(OC)cc2)nc2ccccc21
not listed: [7] | [8]
inactive: all other assays above

O=C(O)c1cc(=O)[nH]c(=O)[nH]1
not listed: [5] | [6]
inactive: all other assays above

COc1ccc(C(=O)CC(=O)c2ccc(C(C)(C)C)cc2)cc1
active: [1] 1.05 µM | [2] 1.66 µM | [3] 2.09 µM | [4] 1.66 µM
inactive: [8]

CC(=O)Oc1ccccc1C(=O)Nc1ncc([N+](=O)[O-])s1
inactive: [8]
active: [1] 21.5 µM | [2] 19.1 µM | [3] 21.5 µM | [4] 21.5 µM

C[C@@H](NCCCc1cccc(C(F)(F)F)c1)c1cccc2ccccc12
active: [2] 1.48 µM | [8] 25.9 µM
inactive: [1] | [3]

Nc1ccc(S(=O)(=O)Nc2ccccn2)cc1
inactive: [1] | [2] | [3] | [4] | [8]

Oc1c(Cl)cc(Cl)c2cccnc12
active: [1] 13.2 µM | [2] 10.5 µM | [3] 8.33 µM | [4] 7.43 µM | [8] 23.1 µM

CC1=CC(=O)c2ccccc2C1=O
inactive: [8]
active: [1] 18.7 µM | [2] 26.4 µM | [4] 26.4 µM

COc1ccc(-c2ccc3cc(C(=O)O)ccc3c2)cc1C12CC3CC(CC(C3)C1)C2
active: [1] 2.09 µM | [2] 2.96 µM
inactive: [3] | [7] | [8]

CC(C)NCC(O)c1ccc(NS(C)(=O)=O)cc1 (stereo not given)
inactive: [7] | [8]
active: [1] 5.9 µM | [2] 16.6 µM | [3] 16.6 µM

O=C(O)C1CCCN(CCC=C(c2ccccc2)c2ccccc2)C1 (stereo not given)
active: [1] 11.8 µM | [3] 13.2 µM | [4] 9.35 µM

CCOC(=O)c1ccc(OC(=O)CCCCCN=C(N)N)cc1
inactive: [1] | [2] | [3] | [4] | [8]

Cc1oc(=O)oc1CN1CCN(c2cc3c(cc2F)c(=O)c(C(=O)O)c2n3C(C)S2)CC1 (stereo not given)
inactive: [1] | [2] | [3] | [8]

Cc1nnc(C(=O)NC(C)(C)c2nc(C(=O)NCc3ccc(F)cc3)c(O)c(=O)n2C)o1
inactive: [1] | [3] | [4]
